Activation and outcome data for 39 compounds are collected here from PubChem BioAssay AID602412 (Johns Hopkins Ion Channel Center, 2012).

Each structure is given as a SMILES string. The list shows a part of the results. Calls of active or inactive are those of the source.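 How the source made its calls: active means calcium signal rise, corrected for plate position, at least 3 library SD high, with starting brightness within 5 such deviations; inactive means the rest.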

For this experiment, the target named is Mas-related G-protein coupled receptor member X1 (Homo sapiens) (UniProt Q96LB2). Briefly: activators of human MrgX1 calcium signaling – HEK293 cells, Fluo-4 calcium flux, confirmation (AID 602412). The settings on record: MrgX1-HEK293, Fluo-4 calcium fluorescence, FDSS, at 10 µM; hits give high values.
Mas-related G-protein coupled receptor member X1 (Homo sapiens), sequence (Q96LB2 whole entry, looked up): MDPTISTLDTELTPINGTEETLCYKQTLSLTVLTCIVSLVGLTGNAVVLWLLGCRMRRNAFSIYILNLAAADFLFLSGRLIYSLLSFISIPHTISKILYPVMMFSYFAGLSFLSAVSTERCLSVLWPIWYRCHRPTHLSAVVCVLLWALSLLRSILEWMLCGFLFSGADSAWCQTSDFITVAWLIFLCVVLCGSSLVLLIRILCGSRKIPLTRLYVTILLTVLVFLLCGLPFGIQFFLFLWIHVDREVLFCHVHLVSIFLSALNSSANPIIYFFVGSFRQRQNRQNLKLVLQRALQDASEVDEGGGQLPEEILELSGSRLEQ
For the compound `CC(=O)OC(C)C[N+](C)(C)C` (centres undefined), the activation was 483% (active).
As for `COc1ccccc1N(CC(=O)N1CCCCC1)S(=O)(=O)c1ccccc1`, the activation is 356% (active).
With `O=C1Cc2ccccc2Sc2ccc(Cl)cc21`, the activation was 104% (active).
Still for that read-out and setting: to `COc1ccc(Nc2nc(-c3cccnc3)nc3ccccc23)cn1` belongs 127% (active).
Same read-out and setting: to `O=C(Nc1ccccc1)c1nnsc1S(=O)(=O)c1ccc(Cl)cc1` belongs 210% (active).
The same measure, in the same setting: in the case of `CC1(C(=O)O)CCC(C(=O)Nc2ccc(Cl)c(Cl)c2)C1(C)C` (centres undefined) it was 149% (active); in that of `CC(Oc1ccc2ccccc2c1)C(=O)NNC(=S)NC(=O)c1ccco1` (centres undefined), 265% (active).
As for `COc1ccc(OC)c(C(=O)c2ccc(Cl)cc2)c1`, the outcome was inactive.
With `Cc1cc2oc3ccc(NCCC4CCCN4C)cc3c(=O)c2cc1C` (centres undefined), the activation is 311% (active).
Consider `CCCCC(=O)NNC(=S)NC(=O)C(c1ccccc1)c1ccccc1`, for which the result was inactive.
Take `COc1ccc(C(=O)NC(=S)NNC(=O)c2c(-c3ccccc3)noc2C)cc1`: the activation is 506% (active).
The same measure, in the same setting: to `N=C(N)SCc1cccc2ccccc12` belongs 199% (active); to `COc1ccc(C(=O)NNC(=S)NC(=O)c2ccccc2)cc1`, 570% (active); to `O=C(Nc1nnc(-c2ccccc2)o1)c1cc(-c2cccs2)nc2ccccc12`, 141% (active).
For `Cc1c(C)c2c(OCC(=O)N[C@@H](C(=O)O)c3ccccc3)cc3c(c2oc1=O)CCC(C)(C)O3`, the outcome was inactive.
Turning to `CCCc1cc(=S)n2c([nH]c3ccccc32)c1C#N`, the activation is 266% (active).
Same read-out and setting: in the case of `Cc1ccc(-n2[nH]c(C)c(/C=N/N3C(=O)c4cccc5cccc(c45)C3=O)c2=O)cc1` it was 601% (active).
For `O=c1c2cc(Br)ccc2nc(-c2cccc(Cl)c2)n1O`, the activation is 415% (active).
The same measure, in the same setting: to `CCCc1[nH]nc2c1C(c1ccc(Br)s1)C(C#N)=C(N)O2` (centres undefined) belongs 141% (active).
`COC(=O)c1ccc(COC(=O)C2CCN(S(=O)(=O)c3c(Cl)cccc3Cl)CC2)o1`: the result was inactive.
Take `CCCc1nc2c(c(=O)c3ccccc3n2C)c(=O)n1C1CCCCCC1`: the activation was 149% (active).
The same measure, in the same setting: to `CCOC(=O)c1[nH]c2ccc(C)cc2c1N=C(C)N(C)C` belongs 185% (active).
Take `Fc1ccc2[nH]c3c(N4CCSCC4)ncnc3c2c1`: the activation is 252% (active).
The same measure, in the same setting: in the case of `CC(C)(C)Nc1c(-c2cccs2)nc2ccccn12` it was 181% (active).
Turning to `Cc1onc(-c2ccccc2)c1C(=O)NNC(=S)NC(=O)c1ccc(F)cc1`, the activation is 636% (active).
On the same count and under the same terms, in the case of `O=C(CC(O)(C(F)(F)F)C(F)(F)F)Nc1ccc(Cl)c(Cl)c1` it was 242% (active); in that of `Cc1ccc(NC2(C#N)C(=O)Nc3ccccc32)cc1` (centres undefined), 191% (active); in that of `Cc1ccnc(-n2sc3ccccc3c2=O)n1`, 170% (active).
For `OCc1ccc(OCCCOc2cccc3cccnc23)cc1`, the result was inactive.
Consider `COc1ccc(C(=O)NC(=S)NNC(=O)CCc2ccccc2)cc1`, for which the activation was 595% (active).
Same read-out and setting: to `COc1ccc2c(c1)OC(O)(C(F)(F)C(F)F)CC2=O` (centres undefined) belongs 373% (active); to `Cc1[nH][nH]c(=O)c1C(c1ccc(-c2ccc(Cl)cc2)o1)c1c(C)[nH][nH]c1=O`, 187% (active); to `CC(C)CC(=O)NC(=S)NNC(=O)c1cccc([N+](=O)[O-])c1`, 268% (active).
`CCN(CC)c1ccc2oc(=O)c(C)nc2c1`: the result was inactive.
As for `O=C(CCN1CCc2ccccc2C(O)(c2ccccc2)C1)c1ccc2c(c1)OCCO2` (centres undefined), the activation was 192% (active).
On the same count and under the same terms, to `O=C1C(=O)N(CC2COc3ccccc3O2)c2ccccc21` (centres undefined) belongs 226% (active); to `CC1CCCCN1S(=O)(=O)c1ccc(C(=O)Nc2nnc(-c3cccs3)o2)cc1` (centres undefined), 88.3% (active).
The same measure, in the same setting: in the case of `Cc1nc(C)c(-c2csc(NCCc3ccccc3)n2)s1` it was 170% (active).
`COC(=O)c1ccc(C2C3=C(Nc4nnnn42)c2ccccc2OC3)cc1` (centres undefined): the result was inactive.
